A short description of assay [1]: ATG_GRE_CIS: Attagene CIS-FACTORIAL HepG2 Assay for human Glucocorticoid Response Elements (GRE) (AID 2282947). The conditions noted are these: HepG2 GRE cis-reporter, Attagene multiplex mRNA; actives raise or lower the signal. A digest of the protocol:
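Endogenous transcription factor activity is read through cis-element reporter constructs transiently transfected into HepG2 cells. After 24 h treatment, labelled RT-PCR products are resolved by capillary electrophoresis; DMSO sets baseline for bidirectional curve fitting.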

Assay [2] in a line: ATG_ISRE_CIS: Attagene CIS-FACTORIAL HepG2 Assay for human Interferon Regulatory Factor 1 (IRF1) binding to an Interferon-Stimulated Response Element (ISRE) (AID 2282948). The conditions noted are these: HepG2 ISRE cis-reporter (Attagene), mRNA transcription readout; actives raise or lower the signal. A digest of the protocol:
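HepG2 cells transiently transfected with multiplexed cis-promoter reporter units; after 24 h compound exposure, reporter mRNA quantified by RT-PCR, FAM labelling, HpaI digestion and capillary electrophoresis. Bidirectional fit versus DMSO baseline.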

A short description of assay [3]: ATG_M_32_CIS: Attagene CIS-FACTORIAL HepG2 Assay for M32 Transcription Factor (Internal Marker) (AID 2282949).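 Note: background control marker of the multiplexed CIS panel rather than a real target.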 Conditions: HepG2 Attagene cis-factorial M32 reporter, mRNA; actives raise or lower the signal. A digest of the protocol: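 Internal background marker read-out: RT-PCR/capillary electrophoresis fluorescence of reporter transcripts from transiently transfected HepG2 cells after 24 h chemical exposure. Activity fitted bidirectionally relative to DMSO negative control.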

The nature of assay [4]: ATG_M_06_CIS: Attagene CIS-FACTORIAL HepG2 Assay for M06 Transcription Factor (Internal Marker) (AID 2282950). The conditions noted are these: HepG2 Attagene CIS-FACTORIAL M06 internal marker reporter; actives raise or lower the signal. In outline: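 Read-out is fluorescence of labelled reporter cDNA fragments resolved by capillary electrophoresis after RT-PCR. Cells: HepG2 carrying transfected cis-promoter reporter units, treated 24 h. Gain or loss of signal fitted relative to DMSO.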

In assay [5] the target is Hypoxia-inducible factor 1-alpha (Homo sapiens) (UniProt Q16665). In words: ATG_HIF1a_CIS: Attagene CIS-FACTORIAL HepG2 Assay for human Hypoxia Inducible Factor 1 (HIF1A) (AID 2282951). The conditions noted are these: HepG2 Attagene cis-factorial HIF1a reporter transcription; actives raise or lower the signal. In outline:
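HepG2 cells transiently transfected with multiple cis-regulated reporter transcription units measure endogenous transcription factor activity. After 24 h exposure, reporter mRNA is quantified by RT-PCR with 6-FAM labelling, HpaI digestion and capillary electrophoresis. Bidirectional fitting against DMSO.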

For assay [6], the target named is Hepatocyte nuclear factor 6 (Homo sapiens) (UniProt Q9UBC0). In words: ATG_HNF6_CIS: Attagene CIS-FACTORIAL HepG2 Assay for human Hepatocyte Nuclear Factor 6 (HNF6) (AID 2282952). Conditions: HepG2 Attagene cis-factorial HNF6 reporter transcription; actives raise or lower the signal. A digest of the protocol: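 Cells are HepG2 carrying transiently transfected cis-promoter reporter units. Treatment lasts 24 h, after which reporter transcripts are reverse-transcribed, amplified, FAM-labelled and sized by capillary electrophoresis. DMSO serves as baseline.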
Hepatocyte nuclear factor 6 (Homo sapiens), sequence (Q9UBC0 whole entry, looked up): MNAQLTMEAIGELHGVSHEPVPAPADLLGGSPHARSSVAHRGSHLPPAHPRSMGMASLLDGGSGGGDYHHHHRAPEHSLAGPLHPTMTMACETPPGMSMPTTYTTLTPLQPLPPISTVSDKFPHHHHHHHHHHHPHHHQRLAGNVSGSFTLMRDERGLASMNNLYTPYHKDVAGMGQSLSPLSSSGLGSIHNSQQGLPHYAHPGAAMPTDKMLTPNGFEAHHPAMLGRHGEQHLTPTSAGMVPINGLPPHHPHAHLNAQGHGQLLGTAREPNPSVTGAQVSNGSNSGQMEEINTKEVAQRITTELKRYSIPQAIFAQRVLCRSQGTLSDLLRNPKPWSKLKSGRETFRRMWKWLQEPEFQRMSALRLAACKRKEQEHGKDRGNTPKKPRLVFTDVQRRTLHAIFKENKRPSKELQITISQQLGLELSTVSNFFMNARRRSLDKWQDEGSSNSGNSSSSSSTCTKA

Assay [7] concerns the target Heat shock factor protein 1 (Homo sapiens) (UniProt Q00613). In words: ATG_HSE_CIS: Attagene CIS-FACTORIAL HepG2 Assay for human Heat Shock Transcription Factor 1 (HSE) (AID 2282953). The conditions noted are these: HepG2 HSE cis-reporter, Attagene RNA transcription; actives raise or lower the signal. In outline: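 HepG2, transient MRTU transfection, cis-promoter reporters (endogenous TF activity). 24 h compound. RNA → oligo(dT) RT → PCR → 6-FAM primer extension → HpaI cut → CE. Bidirectional fit vs DMSO.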

Assay [8] can be described thus: ATG_MRE_CIS: Attagene CIS-FACTORIAL HepG2 Assay for human Metal Responsive Element (MRE) (AID 2282954). Conditions: HepG2 MRE cis-reporter transcription, Attagene multiplex; actives raise or lower the signal. A digest of the protocol:
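Fluorescent reporter fragments separated by capillary electrophoresis give mRNA induction for the MRE unit after 24 h treatment of transfected HepG2 cells. Endogenous transcription-factor activity is read; DMSO serves as negative control and baseline.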

For assay [9], the target named is Paired box protein Pax-6 (Homo sapiens) (UniProt P26367). In words: ATG_Pax6_CIS: Attagene CIS-FACTORIAL HepG2 Assay for human Paired Box 6 (PAX6) (AID 2282956). The conditions noted are these: HepG2 CIS-FACTORIAL PAX6 reporter transcription, RNA readout; actives raise or lower the signal. A digest of the protocol: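 HepG2 cells transiently transfected with multiplexed cis-promoter reporter units (endogenous TF activity) were dosed for 24 h. Reporter mRNA was quantified by RT-PCR, 6-FAM labeling, HpaI digestion and capillary electrophoresis; bidirectional fitting versus DMSO baseline.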
Paired box protein Pax-6 (Homo sapiens), sequence (P26367 whole entry, looked up): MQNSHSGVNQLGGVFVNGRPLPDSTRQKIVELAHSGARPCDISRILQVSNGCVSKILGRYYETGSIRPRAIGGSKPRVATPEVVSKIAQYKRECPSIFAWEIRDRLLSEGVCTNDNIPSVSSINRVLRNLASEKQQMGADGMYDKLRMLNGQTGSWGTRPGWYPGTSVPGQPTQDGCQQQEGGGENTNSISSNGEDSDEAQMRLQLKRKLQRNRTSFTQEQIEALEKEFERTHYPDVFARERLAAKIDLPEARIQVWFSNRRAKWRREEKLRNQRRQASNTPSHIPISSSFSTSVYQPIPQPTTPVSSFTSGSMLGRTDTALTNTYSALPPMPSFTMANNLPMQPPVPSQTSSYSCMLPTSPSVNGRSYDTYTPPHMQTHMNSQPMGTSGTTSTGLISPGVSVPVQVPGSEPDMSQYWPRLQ

A short description of assay [10]: ATG_PBREM_CIS: Attagene CIS-FACTORIAL HepG2 Assay for human Phenobarbital-responsive Enhancer Module (PBREM) (AID 2282955). The conditions noted are these: HepG2 PBREM cis-reporter, Attagene multiplexed transcription; actives raise or lower the signal. A digest of the protocol: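 HepG2 cells transiently transfected with multiple cis-regulated reporter units measure endogenous transcription factor activity; 24 h compound exposure. Reporter mRNA quantified by RT-PCR, fluorescent labelling, HpaI digestion and capillary electrophoresis; bidirectional fit versus DMSO.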

The source made the active and inactive calls. Rule for the calls: active = hit-call score of the fitted dose curve at least 0.9, where 1 is the maximum; inactive = score below 0.9.

Hypoxia-inducible factor 1-alpha (Homo sapiens), sequence (Q16665 whole entry, looked up): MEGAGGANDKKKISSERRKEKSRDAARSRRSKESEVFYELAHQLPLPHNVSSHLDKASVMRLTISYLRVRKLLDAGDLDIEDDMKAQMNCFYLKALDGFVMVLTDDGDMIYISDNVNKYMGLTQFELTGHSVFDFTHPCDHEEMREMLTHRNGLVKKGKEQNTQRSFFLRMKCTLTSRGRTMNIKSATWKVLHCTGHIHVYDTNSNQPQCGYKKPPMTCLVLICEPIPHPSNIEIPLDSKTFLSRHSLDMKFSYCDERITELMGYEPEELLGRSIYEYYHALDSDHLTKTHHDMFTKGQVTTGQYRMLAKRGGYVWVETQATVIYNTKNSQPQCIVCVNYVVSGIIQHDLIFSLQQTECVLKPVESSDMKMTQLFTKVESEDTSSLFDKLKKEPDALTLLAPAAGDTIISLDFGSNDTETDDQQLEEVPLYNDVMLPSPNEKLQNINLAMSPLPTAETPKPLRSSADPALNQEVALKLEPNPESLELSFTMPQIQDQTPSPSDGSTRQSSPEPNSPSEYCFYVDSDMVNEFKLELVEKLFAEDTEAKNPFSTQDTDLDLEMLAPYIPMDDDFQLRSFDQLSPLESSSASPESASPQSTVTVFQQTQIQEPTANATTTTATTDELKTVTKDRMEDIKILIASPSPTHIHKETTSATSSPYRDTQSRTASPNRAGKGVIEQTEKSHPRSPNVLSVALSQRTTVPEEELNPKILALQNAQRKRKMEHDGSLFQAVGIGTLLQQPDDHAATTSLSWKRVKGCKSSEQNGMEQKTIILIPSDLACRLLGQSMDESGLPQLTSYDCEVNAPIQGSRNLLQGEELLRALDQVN
Heat shock factor protein 1 (Homo sapiens), sequence (Q00613 whole entry, looked up): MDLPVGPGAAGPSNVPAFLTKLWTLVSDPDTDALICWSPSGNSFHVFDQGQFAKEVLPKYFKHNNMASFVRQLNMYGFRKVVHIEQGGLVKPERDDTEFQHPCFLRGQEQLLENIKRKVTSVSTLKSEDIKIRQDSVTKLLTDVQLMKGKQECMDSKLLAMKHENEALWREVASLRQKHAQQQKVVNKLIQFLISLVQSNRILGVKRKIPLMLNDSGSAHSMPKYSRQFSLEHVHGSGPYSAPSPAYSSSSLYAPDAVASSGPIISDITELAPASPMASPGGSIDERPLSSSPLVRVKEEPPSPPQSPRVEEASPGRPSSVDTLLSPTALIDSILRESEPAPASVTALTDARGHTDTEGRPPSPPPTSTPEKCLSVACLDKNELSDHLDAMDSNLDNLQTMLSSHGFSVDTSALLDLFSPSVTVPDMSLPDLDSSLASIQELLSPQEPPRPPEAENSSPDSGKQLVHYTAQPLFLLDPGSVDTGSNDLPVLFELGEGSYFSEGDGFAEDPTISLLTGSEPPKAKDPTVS

As for `Nc1nc(N)nc(NC2CC2)n1`, the compound was classed as inactive in [1], in assay [2], in assay [3], in [4], in assay [5] and in assay [6]. Also, the outcome in assay [7], in [8] and in assay [9] was inactive.

Broadly, the AC50 is the concentration giving half of the maximal activity seen. For `CC(C)[C@H](C(=O)O[C@H](C#N)c1cccc(Oc2ccccc2)c1)c1ccc(Cl)cc1`, the outcome in assay [2], in assay [3], in [4], in assay [5], in [6] and in [7] was inactive. Moreover, the compound was called inactive in assay [8] and in assay [9]. In [10], the half-maximal activity concentration (AC50) was 9.24 µM (active).

With `CC(COc1ccc(Oc2ccccc2)cc1)Oc1ccccn1` (stereo unspecified), the compound was called inactive in assay [2], in assay [3], in [4], in assay [5], in assay [6] and in [8]. Moreover, the compound was called inactive in [9]. Also, the AC50 in assay [10] is 13.8 µM (active).

For the compound `CCOP(=S)(Oc1cnc(C(C)(C)C)nc1)OC(C)C` (stereo unspecified), the compound was classed as inactive in [1], in [2], in assay [3], in assay [4], in assay [5] and in assay [6]. In addition, the outcome in assay [9] was inactive. Further, the concentration at half-maximal activity (AC50) in [8] was 65.3 µM (active); in assay [10], 21.2 µM (active).

Take `CSc1nc(NC(C)C)nc(NC(C)C)n1`: the outcome in [2], in assay [3], in assay [4], in assay [5], in assay [6] and in [7] was inactive. For the same compound, the compound was classed as inactive in assay [8], in assay [10] and in [9].

For `CC1(C(=O)Nc2ccc(O)c(Cl)c2Cl)CCCCC1`, the outcome in assay [2], in [3], in [4], in [5], in assay [6] and in [7] was inactive. Besides, the compound was classed as inactive in assay [9]. Besides, the AC50 in assay [8] was 50 µM (active); in assay [10], 5.86 µM (active).

On to `CCOP(=O)(NC(C)C)Oc1ccc(SC)c(C)c1` (stereo unspecified), for which the outcome in assay [1], in [2], in [3], in [4], in assay [5] and in [6] was inactive. The compound was classed as inactive in assay [8] and in assay [9]. Besides, in assay [10], the AC50 is 16.2 µM (active).

For `CN(C)NC(=O)CCC(=O)O`, the compound was called inactive in [2], in assay [3], in assay [4], in [5], in assay [6] and in assay [7]. The outcome in assay [8], in assay [10] and in assay [9] was inactive.

On to `C#CCC1=C(C)C(OC(=O)C2C(C=C(C)C)C2(C)C)CC1=O` (stereo unspecified), for which the AC50 is 71.2 µM (active) in [2]; 90.5 µM (active) in [3]; 50 µM (active) in assay [5]; 50 µM (active) in assay [6]; 74.8 µM (active) in assay [7]; 72.2 µM (active) in assay [8]. The AC50 in assay [10] was 4.27 µM (active); in assay [9], 72.1 µM (active). Further, the result in [4] was inactive.

Regarding `COP(=O)(OC)C(O)C(Cl)(Cl)Cl` (stereo unspecified), the result in assay [1], in assay [2], in assay [3], in assay [4], in assay [6] and in assay [7] was inactive. Besides, the result in assay [10] and in [9] was inactive. For the same compound, in [8], the AC50 was 31.5 µM (active).

`C[N+]1(C)CCCCC1`: the compound was called inactive in [2], in [3], in [4], in [5], in assay [6] and in assay [7]. For the same compound, the compound was classed as inactive in assay [8], in assay [10] and in [9].

On to `CC(C1CC1)C(O)(Cn1cncn1)c1ccc(Cl)cc1` (stereo unspecified), for which the compound was called inactive in assay [2], in [3], in [4], in assay [5], in assay [6] and in [7]. The call in assay [8] and in assay [9] was inactive.

For `CN(C)C(=O)Nc1cccc(C(F)(F)F)c1`, the compound was called inactive in assay [2], in assay [3], in assay [4], in [5], in assay [6] and in assay [7]. Further, the outcome in assay [8], in assay [10] and in assay [9] was inactive.

With `Cc1cc(C2CC2)nc(Nc2ccccc2)n1`, the AC50 was 81 µM (active) in [2]; 50 µM (active) in assay [5]; 74.7 µM (active) in assay [8]; 50 µM (active) in assay [10]; 50 µM (active) in assay [9]. Further, the call in assay [3], in assay [4], in assay [6] and in [7] was inactive.

For the compound `C[Si](Cn1cncn1)(c1ccc(F)cc1)c1ccc(F)cc1`, the call in [2], in assay [4] and in assay [6] was inactive. For the same compound, the AC50 in [3] was 35.4 µM (active); in assay [5], 50 µM (active); in [7] it was 85.6 µM (active); in assay [8], 63.2 µM (active); in assay [9] it was 67.8 µM (active).

Regarding `CC1=NNC(=O)N(/N=C/c2cccnc2)C1`, the outcome in assay [2], in assay [3], in [4], in assay [5], in assay [6] and in assay [7] was inactive. Moreover, the call in assay [8] and in [9] was inactive.

Turning to `CCCCOC(=O)c1ccccc1C(=O)O`, the result in assay [2], in [3], in assay [4], in [5], in [6] and in assay [7] was inactive. The compound was called inactive in assay [8], in [10] and in assay [9].

For the compound `CCNc1nc(Cl)nc(NC(C)(C)C#N)n1`, the compound was called inactive in assay [1], in [2], in assay [3], in assay [4], in assay [5] and in assay [6]. The compound was called inactive in assay [8], in assay [10] and in assay [9].

Turning to `CC(=NC#N)N(C)Cc1ccc(Cl)nc1`, the compound was classed as inactive in [2], in assay [3], in [4], in [5], in assay [6] and in assay [7]. The compound was called inactive in assay [8] and in [9].
